A selection: hits, their analogues and other compounds. The true share with any hit is near 4.5%.
DAX1 inh-1 – DAX1 (NR0B1) inhibitors, primary screen, cell-based, HEK293, Gal4-DAX1, luciferase luminescence; HEK293 Gal4-DAX1 luciferase reporter; 0.99% of 340,000 active; inhibition, % at 6.75 µM; AID 504766, 2011; Nuclear receptor subfamily 0 group B member 1 (Homo sapiens), P51843;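 active = inhibition above the mean over all tested compounds plus 3 SD, cut at about 4.2% in these data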;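 also: 0% = DAX1-transfected cells with DMSO and 100% = empty-vector control cells with DMSO; inhibition shows as a rise in luminescence from relieved DAX1 repression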
Target sequence (P51843 207-470 limits assumed): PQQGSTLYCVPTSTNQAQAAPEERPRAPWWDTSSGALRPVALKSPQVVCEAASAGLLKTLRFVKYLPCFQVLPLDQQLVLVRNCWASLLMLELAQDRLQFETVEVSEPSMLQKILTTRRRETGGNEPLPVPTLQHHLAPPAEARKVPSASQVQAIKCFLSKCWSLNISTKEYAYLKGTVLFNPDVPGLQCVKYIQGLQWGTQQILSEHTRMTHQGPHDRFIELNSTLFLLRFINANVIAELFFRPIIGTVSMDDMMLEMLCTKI
hgDAF12 agonist – H. glycines DAF-12 receptor agonists, primary screen, cell-based, luminescence, HEK293, GAL4 fusion, UAS-luciferase; HEK293 GAL4-hgDAF12 UAS-luciferase reporter, agonist luminescence; normalized to butyrate control; Nuclear hormone receptor DAF-12 (Heterodera glycines), GAL4 fusion; 1.8% of 370,000 active; activation, % at 6.8 µM;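 active = activation above a cutoff set at the mean of all screened compounds plus 3 SD, cut at about 10% in these data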;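 also: 0% = DMSO wells and 100% = sodium butyrate wells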
GAA850 FXN act – FXN promoter activators, primary screen, cell-based, luciferase luminescence, HEK293 lucGAA850. HEK293 lucGAA850 FXN promoter luciferase reporter, 24 h; percent of 10 µM SAHA response. activation, % at 6 µM. 0.56% of 360,000 active;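 active = activation above the average of all compounds screened plus 3 SD, cutoff fixed separately per campaign, cut at about 7.5% in these data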;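 also: 0% = DMSO wells and 100% = 10 µM SAHA wells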
DAX1 inh-2 – DAX1 (NR0B1) inhibitors on StAR promoter, primary screen, cell-based, luminescence, SF-1 (NR5A1), full-length DAX-1 | HEK293T StAR-luciferase reporter, SF-1/DAX-1 repression relief | inhibition, % at 6.8 µM | 1.1% of 370,000 active;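 active = inhibition above the mean over all tested compounds plus 3 SD, cut at about 3.6% in these data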;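 also: 0% = DAX-1 cells with DMSO and 100% = cells lacking DAX-1 with DMSO; higher inhibition means more luminescence from relief of DAX-1 repression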
hcDAF12 agonist – H. contortus DAF-12 nuclear receptor activators, primary screen, cell-based, luminescence, HEK293, lit1-tk-luc reporter; HEK293 hcDAF-12 lit1-tk-luc reporter; 0% DMSO, 100% Δ7-dafachronic acid; activation, % at 6.8 µM; 1.4% of 370,000 active;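 active = activation above the mean of all tested compounds plus 3 SD, cut at about 5.5% in these data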;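 also: 100% = response to 3 µM Δ7-dafachronic acid high control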
ssDAF12 agonist – S. stercoralis DAF-12 nuclear receptor activators, primary screen, cell-based, luminescence, HEK293, GRIP1 co-expression, lit1-tk-luc; 1% of 370,000 active; Nuclear hormone receptor DAF-12 (Strongyloides stercoralis); HEK293 ssDAF-12/GRIP1 lit1-tk-luc reporter; % of 3 µM dafachronic acid response; AID 652126, 2013; activation, % at 6.8 µM;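 active = activation above the mean over all tested compounds plus 3 SD, cut at about 0.9% in these data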;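 also: 0% = DMSO-only wells and 100% = 3 µM delta7-dafachronic acid wells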
DAX1 inh confirm – DAX1 (NR0B1) inhibitors relieving SF-1 repression, confirmation, cell-based, luminescence, HEK293T, full-length DAX-1, SF-1 activated StAR promoter | shares compounds with DAX1 inh-2 | HEK293T StAR-promoter luciferase reporter, SF-1/DAX-1 repression | inhibition, % at 6.8 µM | 87% of 2,400 active | AID 652134, 2013;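 active = inhibition above the average of every tested compound plus 3 SD, cut at about 3.8% in these data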;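 also: 0% = DAX-1 cells with DMSO and 100% = no DAX-1 control cells with DMSO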
Target sequence (P51843 whole entry, looked up): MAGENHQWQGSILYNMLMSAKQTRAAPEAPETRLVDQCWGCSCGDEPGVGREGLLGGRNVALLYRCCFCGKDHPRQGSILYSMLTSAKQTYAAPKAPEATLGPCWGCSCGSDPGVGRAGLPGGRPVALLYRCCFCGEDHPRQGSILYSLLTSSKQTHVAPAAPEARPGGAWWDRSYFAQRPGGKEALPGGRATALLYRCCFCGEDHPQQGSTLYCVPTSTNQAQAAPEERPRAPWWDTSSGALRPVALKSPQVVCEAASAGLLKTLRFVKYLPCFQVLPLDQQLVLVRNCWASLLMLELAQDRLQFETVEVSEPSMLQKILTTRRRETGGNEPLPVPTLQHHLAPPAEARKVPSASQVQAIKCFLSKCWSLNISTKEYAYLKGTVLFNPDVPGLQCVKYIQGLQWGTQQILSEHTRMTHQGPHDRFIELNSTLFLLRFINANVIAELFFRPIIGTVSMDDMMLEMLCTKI
SF1 mutant ctr – StAR reporter signal changes without DAX1, counter-screen for DAX1 inhibitor project, cell-based, luminescence, AF-2 mutant SF-1, transactivation. shares compounds with DAX1 inh-2. HEK293 StAR-luciferase, SF-1 AF2 mutant. AID 652136, 2013. 78% of 2,400 active. inhibition, % at 6.8 µM;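 active = inhibition above the mean of all tested compounds plus 3 SD, cut at about 3% in these data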;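 also: 0% = DAX-1 transfected cells with DMSO and 100% = cells without DAX-1 with DMSO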
LXR ag – LXR agonists, Gal4 luciferase reporter, confirmation, counter-screen for hcDAF-12 agonist project, cell-based, luminescence, HEK293, H. contortus campaign. AID 743027, 2013. shares compounds with hcDAF12 agonist. 3,400 tested, under 10 active. activation, % at 6.8 µM. HEK293 Gal4-LXR tk-luc reporter, 24 h; normalized: DMSO 0%, positive control 100%;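 active = mean percent activation of the reporter above a cutoff set as the average over tested compounds plus their standard deviation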
hcDAF12 ag – H. contortus DAF-12 receptor agonists, confirmation, cell-based, luminescence, HEK293, lit1-tk-luc, triplicate; shares compounds with hcDAF12 agonist; HEK293 hcDAF-12 lit1-tk-luc reporter; % of Δ7-dafachronic acid response; activation, % at 6.8 µM; 61% of 3,400 active; AID 743032, 2013;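 active = mean activation across triplicate tests above the threshold derived from the earlier primary screen, cut at about 5.5% in these data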;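 also: 0% = DMSO only wells and 100% = 3 µM Δ7-dafachronic acid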
hgDAF12 conf – H. glycines DAF-12 receptor agonists, confirmation, cell-based, luminescence, HEK293, GAL4-LBD fusion; shares compounds with hgDAF12 agonist; HEK293 GAL4-hgDAF12 luciferase reporter, agonist mode; percent of butyrate response; activation, % at 6.8 µM; 80% of 3,300 active;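 active = mean activation over triplicate wells above the hit cutoff derived from the earlier primary screen, cut at about 11% in these data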;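 also: 0% = DMSO low control and 100% = 2 mM sodium butyrate high control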
LXR ag 2 – LXR agonists, Gal4 luciferase reporter, confirmation, counter-screen for hgDAF-12 agonist project, cell-based, luminescence, HEK293, H. glycines campaign; shares compounds with hgDAF12 agonist; 24 h; activation, % at 6.8 µM; 3,300 tested, under 10 active; AID 743051, 2013;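 active = mean activation of the triplicate above a set limit carried over from the primary screen, none filed active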
* marks the source's active call; other numbers are inactive results; . = not tested or not shown.

SMILES | DAX1 inh-1 | hgDAF12 agonist | GAA850 FXN act | DAX1 inh-2 | hcDAF12 agonist | ssDAF12 agonist | DAX1 inh confirm | SF1 mutant ctr | hgDAF12 conf | LXR ag 2 | others
Oc1ccccc1-c1cc(-c2ccc3c(c2)OCCO3)n[nH]1 | 1 | 13* | 5 | 5.9* | 8.9* | 1.0* | 6.0* | 2 | 24* | 1 | LXR ag=2;hcDAF12 ag=12*
COc1ccc2c(c1)[C@@]1(OCCC=C[C@H]1C)C(=O)N2CC1CC1 | . | -2 | . | 0 | 0 | -1 | . | . | . | .
C/C(=N\NC(=O)c1ccccc1F)c1cccc(NC(=O)c2ccc(C)cc2)c1 | 0 | 13* | 4 | 5.0* | 1 | -1 | 0 | 1 | 7 | 0
CCOC(=O)CCS(=O)(=O)c1nc(-c2ccccc2)cc(C(F)(F)F)n1 | -4 | . | 4 | . | . | . | . | . | . | .
Cc1c(C(=O)OC2CCC(C)CC2)[nH]c2c1C(=O)CCC2 (stereo not given) | 5.8* | 15* | 4 | 7.3* | 4 | 0 | 15* | 5.9* | 21* | 1
COc1ccc(N(C(=O)CNC(=O)c2ccco2)C(C(=O)NC2CCCC2)c2ccco2)cc1 (stereo not given) | -1 | -1 | 1 | 0 | -1 | -1 | . | . | . | .
Cc1ccc(NC(=O)C(c2ccccc2)c2ccccc2)nc1 | 0 | 1 | 0 | 0 | 0 | 0 | . | . | . | .
O=C1C(=Cc2ccc(F)cc2)CCc2ccccc21 | . | 22* | . | 9.5* | 7.9* | 1 | 7.4* | 3.3* | 17* | 1 | LXR ag=2;hcDAF12 ag=5
Cc1ccc(-c2onc3ccc(C4OCCO4)cc23)cc1 | -3 | 14* | 4 | 5.3* | 4 | 0 | 1 | -6 | 3 | 0
CC(=O)Nc1ncc(Cc2cccc(Cl)c2)s1 | -1 | -1 | 1 | 0 | -1 | -1 | . | . | . | .
O=C(NC1CCCCN(Cc2ccc(Cl)cc2)C1=O)c1c(F)cccc1F (stereo not given) | . | -1 | . | 0 | -2 | -1 | . | . | . | .
COc1ccc(-c2ccc3ccccc3n2)cc1OC | 1 | 17* | 6 | 5.3* | 1 | 0 | 7.4* | 3.4* | 12* | 1
Cc1ccc(C(=O)Nc2ccc3c(c2)OCO3)cc1Cl | 4.8* | 18* | 5 | 11* | 6.1* | 0 | 11* | 6.6* | 20* | 1
COc1ccccc1C(=O)O/N=C(\N)c1ccc(Cl)cc1 | 2 | 18* | 4 | 5.0* | 9.2* | 1.4* | 1 | 3 | 14* | 1 | LXR ag=1;hcDAF12 ag=6.3*
C(=N\Nc1nc2ccccc2s1)/c1ccco1 | -1 | 15* | 3 | 6.7* | 17* | 2.6* | 18* | 8.2* | 21* | 1 | LXR ag=2;hcDAF12 ag=12*
Cc1cc(N/N=C/c2c[nH]c3ccccc23)c2ccccc2n1 | 0 | 3 | 3 | -1 | 4 | 0 | . | . | . | .
O=C(Nc1ccc2c(c1)OCCO2)c1cc2ccccc2o1 | 0 | 20* | 7 | 5.7* | 12* | 1.0* | 20* | 8.3* | 17* | 1 | LXR ag=2;hcDAF12 ag=8.1*
COc1cccc(NC(=O)c2ccc3c(c2)CCCC3)c1 | 1 | 17* | 5 | 18* | 7.9* | 1.2* | 13* | 8.2* | 18* | 1 | LXR ag=2;hcDAF12 ag=5
Clc1nc2c(-c3ccccc3)nnn2c2ccccc12 | 1 | 4 | 6 | 1 | 4 | 0 | . | . | . | .
CSc1ccccc1C(=O)Nc1ccc2c(c1)CCC2 | 1 | 7 | 4 | 0 | 2 | 0 | . | . | . | .
COc1ccc(N2CCN(C(=O)NCc3ccc(OC)c(Cl)c3)CC2)cc1 | 1 | 1 | 0 | 0 | 0 | -2 | . | . | . | .
Cc1c(/C=C/C(=O)c2ccccc2)cnn1C | 4 | 5 | 4 | 0 | 1 | -1 | . | . | . | .
CCOC(=O)[C@@]12CN(C(=O)OC(C)(C)C)CC=C1N(Cc1ccc(OC)cc1)C(=O)[C@H]2CC(=O)N1CCN(C(=O)c2ccco2)CC1 | . | -2 | . | 0 | -2 | -2 | . | . | . | .
C=C(C)CSc1nnc(-c2cc(-c3ccccc3)n[nH]2)n1N | . | 5 | . | 0 | -1 | -1 | . | . | . | .
Cc1ccc(-c2nc3ccc(C)cn3c2CC2CCCCC2)cc1 | . | 21* | . | 7.2* | 10* | 2.2* | 3.8* | 3.2* | 11* | 0 | LXR ag=1;hcDAF12 ag=9.1*
CN(Cc1cccs1)C(=O)CCc1c[nH]c2ccccc12 | 2 | -2 | 1 | 0 | -1 | -1 | . | . | . | .

From PubChem BioAssay
